# According to PubChem BioAssay AID504848 (National Center for Advancing Translational Sciences (NCATS), 2011):
# The campaign covered roughly 2,300 compounds. About 1,400 (61%) were called active. Roughly 29% stayed inconclusive and do not appear here. Calls come from the whole dose curve; as a rule, active = well fitted inhibition curve with a large enough effect; inconclusive = small, poorly fitted or top-dose-only effect, or effect the other way; inactive = no such curve, though single readings can be large or run the other way. So high a share suggests a set chosen from earlier hits. This is one part of the list.
# Experiment: Confirmation screen for delayed death inhibitors of the malarial parasite plastid, 96 hour incubation; note: nearly all actives have a fitted effect of over 60% in size
# Conditions: P. falciparum luciferase growth in erythrocytes; series mostly up to 28.7 µM; activity change, negative = inhibition: at the top concentration
# How it was run: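 Erythrocytes infected with luciferase-expressing P. falciparum (2% hematocrit, 0.1% parasitemia final) in RPMI 1640 with 0.5% Albumax, exposed to compounds 96 h at 37 C, 5% CO2. Growth inhibition read as decreased luciferase luminescence.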
# % is set by controls: 0 for no effect and ±100 for the full control effect; potency is the fitted concentration of half-maximal effect.
Structure (SMILES),Potency,"activity change, negative = inhibition"
COc1ccc2c(C)cc(Sc3nnnn3-c3ccccc3)nc2c1,15.8 µM (active),–
Cc1c(CCO)sc[n+]1CC(=O)OCCC12CC3CC(CC(C3)C1)C2,3.16 µM (active),–
COc1ccc2cc3cc(C(=O)Nc4ccc5c(c4)OCO5)oc3nc2c1,0.891 µM (active),–
CCOc1ccccc1C1N=C(c2ccc(OC)cc2)CC(c2ccccc2O)N1 (stereo unspecified),12.6 µM (active),–
CN(CCC#N)C(=O)COC(=O)c1ccc2[nH]c3c(c2c1)CCCC3,–,-21.3% (inactive)
N=C1S/C(=C\c2ccco2)C(=O)N1c1nccs1,12.6 µM (active),–
Cc1ccnc(NCc2cccc3ccccc23)c1,10 µM (active),–
CC(C)(C(=O)N[C@H](CO)c1ccccc1)C(=O)N[C@H](CO)c1ccccc1,–,-4.34% (inactive)
CCOc1ccc2c(c1)OC(c1ccccc1)(C(F)(F)F)NC2=O (stereo unspecified),1.41 µM (active),–
CN(CC(=O)Nc1ccc(F)c(Cl)c1)S(=O)(=O)c1ccc2c(c1)n(C)c(=O)c(=O)n2C,10 µM (active),–
CC(C)C[C@H](NC(=O)c1[nH]cnc1C(=O)N[C@@H](C)C(=O)OC(C)(C)C)C(=O)OC(C)(C)C,10 µM (active),–
Cc1c(C#N)c(NC(=O)CCl)n(Cc2ccccc2)c1C,4.47 µM (active),–
O=C(CSc1nnc(-c2ccco2)o1)N1c2ccccc2CCc2ccccc21,7.94 µM (active),–
CCOC(=O)c1ccc2c(c1)n(CC)c(/C=C/N(C)c1ccccc1)[n+]2CC,0.0891 µM (active),–
Nc1nc(C2CC2)c(Sc2sc(N)nc2C2CC2)s1,–,-23.1% (inactive)
CCOC(=O)c1c(C)[nH]c(C(=O)Nc2cc(OCC)c(N3CCOCC3)cc2OCC)c1C,2.51 µM (active),–
OCCNC(=S)Nc1ccc(Cl)c(Cl)c1,2.24 µM (active),–
CCCCN(C)CCCNC(=O)c1cc(=O)[nH]c2ccc(S(=O)(=O)N3CCCCC3C)cc12 (stereo unspecified),1.12 µM (active),–
COc1cccc(NC(=O)c2ccc3c(c2)C(=O)N(CC2CCCO2)C3=O)c1 (stereo unspecified),–,-15.2% (inactive)
Cc1ccc(C)c(-c2cc(C(=O)NNC(=S)NCC(C)C)c3ccccc3n2)c1,11.2 µM (active),–
Cc1cccc(N/N=C(\C(N)=O)C2=NC(C)(C)Cc3ccccc32)c1,3.98 µM (active),–
N#Cc1c(N2C(=O)Nc3ccccc3N2O)sc2c1CCCCCC2,14.1 µM (active),–
O=C(c1cc(COc2cccc(C(F)(F)F)c2)on1)N1CCC(Oc2cccnc2)CC1,14.1 µM (active),–

Structure (SMILES),Potency,"activity change, negative = inhibition"
O=C(CSc1nc2cc([N+](=O)[O-])ccc2n1-c1ccccc1)NCc1ccc2c(c1)OCO2,11.2 µM (active),–
O=S(=O)(c1ccc(Cl)c(NC(=S)N/N=C/c2ccc(O)cc2)c1)N1CCOCC1,5.01 µM (active),–
Cn1c(=O)c([N+](=O)[O-])c(-n2ccnc2)c2ccccc21,14.1 µM (active),–
CN(CCCN1c2ccccc2CCc2ccccc21)CC(=O)c1ccc(Cl)cc1,12.6 µM (active),–
Cc1cc(=O)oc2c3c(cc(OCC(=O)Nc4cccnc4)c12)OC(C)(C)CC3,1.26 µM (active),–
C=CCN(CC=C)C(=O)C1CCN(S(=O)(=O)c2ccc(N3CCCC3=O)cc2)CC1,5.01 µM (active),–
Nc1ccc2nc(-c3ccc(-c4nc5ccc(N)cc5[nH]4)cc3)[nH]c2c1,5.62 µM (active),–
Cc1ccc(-n2c(-c3ccc(Cl)cc3)c[n+]3c2CCC3)cc1,0.0398 µM (active),–
Cc1ccc(NC(=O)c2cc(C(C)(C)C)nn2Cc2ccccc2)cc1,12.6 µM (active),–
C=C1C(=O)[C@@]23[C@H](O)C[C@@H]4C(C)(C)CC[C@H](O)[C@]4(C)[C@@H]2C[C@H](O)[C@@H]1[C@H]3O,14.1 µM (active),–
CCN(C(=O)c1cc2c(=O)n3ccccc3nc2n1CCCOC)C1CCCCC1,10 µM (active),–
OC1C2(Cc3ccccc3)CN3CCN(C2)CC1(Cc1ccccc1)C3 (stereo unspecified),2 µM (active),–
CC(C)(C)OC(=O)NCCCCCNC(=O)c1[nH]cnc1C(=O)Nc1nccs1,7.08 µM (active),–
COc1ccc(CCNC(=O)c2cc3c(=O)n4cccc(C)c4nc3n(Cc3ccco3)c2=N)cc1OC,11.2 µM (active),–
O=C(NC12CC3CC(CC(C3)C1)C2)c1ccc([N+](=O)[O-])o1,2.24 µM (active),–
COc1cc(/C=C/C(=O)NC(=O)c2ccccc2O)ccc1OC(C)=O,8.91 µM (active),–
CCN(CC)S(=O)(=O)c1cc(NC(=O)C(C)OC(=O)c2[nH]c(C)c(C(C)=O)c2C)ccc1C (stereo unspecified),1.78 µM (active),–
CC(C)NC(=O)c1onc(CSc2cccc(F)c2)c1C(=O)O,–,-23.2% (inactive)
Cc1ccc(-c2csc3nc[nH]c(=O)c23)cc1,–,-26.9% (inactive)
CC(C)C1N=C(c2ccc3c(c2)OCO3)CC(c2ccccc2O)N1 (stereo unspecified),14.1 µM (active),–
COc1ccc(NC(=S)N(CCCN2CCCCCC2)Cc2cccs2)cc1,11.2 µM (active),–
N#CC(C#N)=C1C=CC=CN1/C(=C\c1ccco1)C(=O)c1ccc(-c2ccccc2)cc1,12.6 µM (active),–
Nc1nc(CCl)nc(N(c2ccccc2)c2ccccc2)n1,1.41 µM (active),–
